SMILES strings stand for the structures. Values joined by “and” are separate entries in the source; they are usually repeats but may differ in a detail not shown here. Identical values can stand only once. Inconclusive results are not listed. Active and inactive are the calls of the source. Unless noted, the call rests on the fitted dose curve; in most records, active means well fitted curve in the direction sought with a large enough effect; inconclusive means small, poorly fitted or top-dose-only effect, or another doubt; inactive means no such curve, though single readings can be large; an effect the other way counts as inactive or inconclusive.

A short description of test [1]: qHTS Assay for Identifying Gametocytocidal Compounds (AID 743244).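 Further: on the % scale 0 is the no-effect control and ±100 the full control effect; actives lower the fluorescent signal which means gametocytes are killed.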 As to conditions: P. falciparum 3D7 stage III-V gametocytes, alamarBlue, 72 h; max response: stronger effect = lower value. The method in brief: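 3D7 gametocytes, stages III–V, 20,000/well; cpd 72 h, 37 °C/5% CO2; + alamarBlue 24 h; fluor. Ex 525/Em 598.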
For orientation: In qHTS, concentration-response curves come from the screen itself.

Test [2] is described as follows: qHTS assay for cell viability of HEK293 cells (AID 743288). Further: on the % scale 0 is the no-effect control and ±100 the full control effect; nearly all actives have a fitted effect of over 50% in size. As to conditions: ATP luminescence (CellTiter-Glo), 18 h, stronger effect = lower value. The procedure, abridged:
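Steps: plate 2,000 parental HEK293 cells per well; incubate ≥5 h, 37 C; add compounds in DMSO; incubate 18 h, 37 C; add CellTiter-Glo; wait 30 min at room temperature; read luminescence.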

A short description of test [3]: qHTS assay for cell viability of the p53RE-bla HCT-116 cell line (AID 743292). Further: on the % scale 0 is the no-effect control and ±100 the full control effect; nearly all actives have a fitted effect of over 55% in size. The procedure, abridged:
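After plating at 4,000 cells per well and a 5 h rest at 37 C, HCT-116 cells carrying p53RE-bla received test chemicals in DMSO. Sixteen hours later at 37 C, CellTiter-Glo was added and luminescence recorded following 30 min at room temperature.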

The nature of test [4]: qHTS assay for measurement of the activity of small molecule inhibitors on Zika virus induced Caspase-3 activity in human iPSC derived neural progenitor cells (hNPCs) (AID 1224857). Further: % of control where 0% means no effect; nearly all actives have a fitted effect of over 65% in size. The procedure, abridged:
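Cells were plated at 350 per well and grown 16 to 20 hours. Compound pretreatment lasted one hour, after which ZIKV (2 FFU/cell) was added for 6 hours. Percent inhibition was normalized between uninfected and infected controls.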

Test [5] is described as follows: qHTS assay for measurement of the activity of small molecule inhibitors on Zika virus induced Caspase-3 activity in human astrocytoma cells (AID 1224859).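 Further: plate controls were ZIKV-infected untreated cells for no effect and uninfected cells for full effect.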 The method in brief: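 Percent inhibition of virus-induced caspase-3/7 signal is calculated against uninfected and ZIKV-infected control cells. Cells are SNB-19, infected at 2 FFU/cell for 6 h after 1 h compound exposure.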

Test [6] in a line: qHTS assay to identify small molecule inhibitors of chordoma cells - UCH-1 (AID 1259355). Further: on the % scale 0 is the no-effect control and ±100 the full control effect; nearly all actives have a fitted effect of over 55% in size. The procedure, abridged:
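800 cells/well, overnight attach; compounds pinned at 15 concs, then auranofin/camptothecin/doxorubicin/rubitecan/topotecan combo added; 48hr 37 C, 5% CO2; CellTiter-Glo, 30min RT, luminescence.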

The nature of test [7]: qHTS assay to identify small molecule inhibitors of chordoma cells - UCH-2 (AID 1259356). Further: on the % scale 0 is the no-effect control and ±100 the full control effect.
Test [8] can be described thus: qHTS profiling for inhibitors of Plasmodium falciparum (3D7) proliferation (AID 743322).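 Further: infected erythrocytes exposed to compound for 72 h before lysis; 100% = DMSO vehicle wells and 0% = 0.29 µM artemisinin.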 As to conditions: P. falciparum 3D7 proliferation; at 28.7 µM (top of the series) unless noted. The method in brief: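 Parasite DNA was quantified by SYBR Green I fluorescence (ex 485, em 535 nm) after overnight lysis in saponin/Triton buffer at room temperature. Cultures at 0.3% parasitemia and 2.5% hematocrit were first exposed to compound for 72 h at 37 C; signals were normalised to artemisinin (0.29 uM) and vehicle wells.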

A short description of test [9]: qHTS profiling for inhibitors of Plasmodium falciparum (DD2) proliferation (AID 743323; call rule not given here). As to conditions: lower = more inhibition; at 28.7 µM (top of the series) unless noted. The method in brief:
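1536-well qHTS; infected RBCs 0.3% parasitemia/2.5% Hct final; cpd 72 h 37 C 5% CO2; lysis buffer + SYBR Green I, o/n RT dark; FI 485/535; norm. to 0.29 uM artemisinin and DMSO, plate-stack corrected.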

Test [10] in a line: qHTS profiling for inhibitors of Plasmodium falciparum (HB3) proliferation (AID 743324).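 Further: 100% = DMSO vehicle wells and 0% = artemisinin-treated control wells.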 As to conditions: Plasmodium falciparum HB3 blood-stage proliferation; at 28.7 µM (top of the series) unless noted. The method in brief: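 SYBR Green fluorescence (485 ex/535 em) of lysed cultures, incubated overnight at room temperature in the dark, quantifies parasite DNA. Infected erythrocytes at 0.3% parasitemia and 2.5% hematocrit were exposed 72 h; values normalized to DMSO and 0.29 uM artemisinin controls.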

Test [11] is described as follows: P-glycoprotein substrates identified in KB-3-1 adenocarcinoma cell line, qHTS therapeutic library screen (AID 1346986). Further: nearly all actives have a fitted effect of over 60% in size. Particulars: KB-3-1 parental cells viability, CellTiter-Glo, 72 h; at 44.5 µM (top of the series) unless noted. The method in brief:
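Dose-response cytotoxicity, KB-3-1 vs P-gp-high KB-8-5-11, no colchicine in assay medium. Read: CellTiter-Glo at 72 h.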

As for `COc1ccccc1O`, the max response in [1] is -0.65% (inactive); in test [2] it was 2.42% (inactive) and 2.72% (inactive) and -4.36% (inactive). The Potency entry in test [3] and in test [6] was “inactive” in each case. For the same molecule, the call in [4], in [5] and in test [7] was inactive.
As to `CCCCOC(=O)c1ccc(O)cc1`, the max response in test [1] was 0.124% (inactive); in test [2], -12.8% (inactive) and -6.18% (inactive). Besides, the Potency result in test [3] and in test [6] was “inactive” in each case. For the same molecule, the molecule was classed as inactive in [4], in test [5] and in test [7].
In the case of `COC(=O)C1=C(C)NC(C)=C(C(=O)OC)C1c1ccccc1[N+](=O)[O-]`, the max response in test [1] was 13.4% (inactive) and 13.1% (inactive). In addition, the molecule was classed as inactive in [4], in test [5] and in test [7].
As for `CC(O)CN(CCN(CC(C)O)CC(C)O)CC(C)O` (stereo not given), the results for the max response in [1] and in [2] were 3.97% (inactive) and -9.37% (inactive), respectively. Besides, the Potency entry in test [3] and in test [6] was “inactive” throughout. Moreover, the result in [4], in [5] and in test [7] was inactive.
As to `Cc1ncc([N+](=O)[O-])n1CC(O)CCl` (stereo not given), the max response in [1] was 22.3% (inactive). The result in test [4], in test [5] and in test [7] was inactive.
Turning to `Cc1cc(CC(=O)O)n(C)c1C(=O)c1ccc(Cl)cc1`, the max response in [1] was 5.09% (inactive) and -10.7% (inactive); in test [2], 2.85% (inactive). Moreover, the Potency result in test [3] and in [6] was “inactive” throughout. The molecule was called inactive in test [4], in test [5] and in test [7].
`C=Cc1c(C)c2cc3[nH]c(cc4nc(cc5nc(cc1[nH]2)C(C)=C5CCC(=O)O)C(CCC(=O)O)=C4C)c(C)c3C=C`: the max response in test [1] is 11.4% (inactive) and 22% (inactive). Further, the molecule was called inactive in [4], in [5] and in test [7].
`CCN(CC)C(C)CN1c2ccccc2Sc2ccccc21` (stereo not given): in [1], the max response is 2.08% (inactive) and 2.32% (inactive). In addition, the molecule was called inactive in [4], in test [5] and in test [7].
As for `CC1(C)Oc2ccc(C#N)cc2[C@@H](N2CCCC2=O)[C@@H]1O`, the max response in [1] is -8.5% (inactive) and 8.76% (inactive). The result in test [4], in test [5] and in test [7] was inactive.
Consider `NC1[C@H]2CN(c3nc4c(cc3F)c(=O)c(C(=O)O)cn4-c3ccc(F)cc3F)C[C@@H]12` (stereo not given in full), for which the max response in test [1] was -0.422% (inactive). In addition, the result in [4], in test [5] and in [7] was inactive.
With `C#CCN(C)Cc1ccccc1`, the max response in test [1] was 14.1% (inactive) and 13.7% (inactive). Besides, the molecule was called inactive in test [4], in [5] and in test [7]. The Potency result in [6] is “inactive”.
Take `CCCCN(CCCC)CC(O)c1cc(Cl)cc2c1-c1ccc(Cl)cc1/C2=C/c1ccc(Cl)cc1` (stereo not given): the remaining parasite growth % (stronger effect = lower value) in test [8] was found to be 0.77%. In test [9], this molecule had an activity, percent of control of 1.35%. This molecule also displayed a remaining proliferation (% of control), lower = more inhibition in [10] of 1.36%. Besides, the outcome in [4], in test [5] and in test [7] was inactive. Further, the Potency entry in test [6] was “inactive”.
With `CCCCCCCCCCCCCCCCCCOCC(O)CO` (stereo not given), the max response in [1] is 1.98% (inactive). In addition, the result in [4], in test [5] and in test [7] was inactive.
`COc1ccc2cc1Oc1ccc(cc1)C[C@H]1c3c(cc4c(c3Oc3cc5c(cc3OC)CCN(C)[C@@H]5C2)OCO4)CCN1C`: the result in test [4], in [5] and in [7] was inactive.
Turning to `CNCCCC1c2ccccc2C=Cc2ccccc21`, the molecule was called inactive in test [4], in test [5] and in [7].
As for `O=C(O)CC(O)C(=O)O` (stereo not given), in test [1], the max response was -0.517% (inactive). In addition, the molecule was called inactive in [4], in test [5] and in test [7]. In addition, in [6], the Potency entry is “inactive”.
Consider `C[C@H]1O[C@H](O[C@H]2[C@H](O)[C@@H](O)[C@@H](O[C@H]3[C@H](O)[C@@H](O)[C@H](O)O[C@@H]3CO)O[C@@H]2CO)[C@H](O)[C@@H](O)[C@@H]1N[C@H]1C=C(CO)[C@@H](O)[C@H](O)[C@H]1O`, for which, in test [1], the max response is 2.05% (inactive). Also, the outcome in test [4], in test [5] and in [7] was inactive.
`CCCCN1CCCC[C@H]1C(=O)Nc1c(C)cccc1C`: the max response in [1] is 12.1% (inactive). The molecule was classed as inactive in test [4], in [5], in [7] and in [11].
For `CCCCCCCCCCCCCCCC(=O)NCCO`, the max response in [1] was -1.98% (inactive) and 26.2% (inactive). Further, the call in [4], in test [5] and in test [7] was inactive.
Regarding `CC1=C(C/C=C(\C)CCC[C@H](C)CCC[C@H](C)CCCC(C)C)C(=O)c2ccccc2C1=O`, the molecule was called inactive in [4], in test [5] and in test [7].

Source of the values: PubChem BioAssay (NCATS).
